Measured values as given in PubChem BioAssay (NCATS).
Inconclusive results are not listed. Active and inactive are the calls of the source. The call rests on the fitted dose curve; in most records, active means well fitted curve in the direction sought with a large enough effect; inconclusive means small, poorly fitted or top-dose-only effect, or another doubt; inactive means no such curve, though single readings can be large; an effect the other way counts as inactive or inconclusive. Starred links: 1 amine or outer side, 2 acyl side, 3 side chain; linkers in the order of their positions; H or OH if unused. Positions of bridges follow the written chain, without caps; N, C: chain ends. Non-standard residues stand in square brackets, D forms with d. Residues, ends and D or L forms follow the SMILES beside them. Chains are numbered I, II in the order given. Actinocin(9to1) = Cc1c2oc3c(C)ccc(C(=O)[*:1])c3nc-2c(C(=O)[*:2])c(N)c1=O; NMeV = CN[CH](C(=O)O)C(C)C; Sar = CNCC(=O)O

Legend:
[1] = qHTS of pediatric cancer cell lines to identify multiple opportunities for drug repurposing: Confirmatory screen for TC32 cells (AID 1347118);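 further: cells exposed to compound for 48 h before the read; nearly all actives have a fitted effect of over 65% in size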; further: potency means the concentration at half of the fitted maximal effect
Outline: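 qHTS, TC32, 48 h drug treatment, CellTiter-Glo luminescence as a proxy for metabolically active cells; primary top concentration 46 µM (MIPE 11-pt, NPC 8-pt); confirmatory 11-pt.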

[2] = qHTS of pediatric cancer cell lines to identify multiple opportunities for drug repurposing: Confirmatory screen for MG 63 (6-TG R) cells (AID 1347119); further: nearly all actives have a fitted effect of over 55% in size; further: potency means the concentration at half of the fitted maximal effect
Outline: (§1)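 Cells (500-1,000/well) rested 5 h, then received compounds for 48 h; metabolically active cells were measured by CellTiter-Glo luminescence. Final concentrations spanned up to 46 µM (MIPE, 11-point) or 0.59 nM-46 µM (NPC, 8-point) in primary screens, 11-point in follow-ups.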

[3] = qHTS of pediatric cancer cell lines to identify multiple opportunities for drug repurposing: Confirmatory screen for Rh18 cells (AID 1347125); further: nearly all actives have a fitted effect of over 55% in size; further: potency means the concentration at half of the fitted maximal effect
Outline: as §1

[4] = qHTS of pediatric cancer cell lines to identify multiple opportunities for drug repurposing: Confirmatory screen for Rh30 cells (AID 1347126); further: nearly all actives have a fitted effect of over 55% in size; further: potency means the concentration at half of the fitted maximal effect
Outline: as §1

[5] = qHTS of pediatric cancer cell lines to identify multiple opportunities for drug repurposing: Confirmatory screen for Saos-2 cells (AID 1347127); further: nearly all actives have a fitted effect of over 60% in size; further: potency means the concentration at half of the fitted maximal effect
Outline: as §1

[6] = qHTS of pediatric cancer cell lines to identify multiple opportunities for drug repurposing: Confirmatory screen for OHS-50 cells (AID 1347128);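 further: potency means the concentration at half of the fitted maximal effect; compound exposure lasted 48 h at 37 degrees C; nearly all actives have a fitted effect of over 55% in size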
Outline: as §1

[7] = system: Zika virus NS2B-NS3 protease; assay: Primary screen GU AMC qHTS for Zika virus inhibitors (AID 1347154); further: nearly all actives have a fitted effect of over 70% in size; further: potency means the concentration at half of the fitted maximal effect
Outline: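 Fluorogenic AMC-substrate cleavage by noncovalent NS2B-NS3 protease complex (25 nM, pH 8.0 Tris buffer with Tween 20) followed for 15 minutes at room temperature (~20% conversion). Percent inhibition from ex340/em450 signal change, fitted by 4-parameter Hill equation.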

[8] = qHTS of pediatric cancer cell lines to identify multiple opportunities for drug repurposing: Confirmatory screen for control Hh wild type fibroblast cells (AID 1347121); further: nearly all actives have a fitted effect of over 70% in size; further: potency means the concentration at half of the fitted maximal effect
Outline: as §1

[9] = qHTS of pediatric cancer cell lines to identify multiple opportunities for drug repurposing: Confirmatory screen for Rh41 cells (AID 1347123);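 further: potency means the concentration at half of the fitted maximal effect; 48 h compound exposure; nearly all actives have a fitted effect of over 60% in size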
Outline: as §1

[10] = qHTS of pediatric cancer cell lines to identify multiple opportunities for drug repurposing: Confirmatory screen for RD cells (AID 1347124);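 further: cells exposed to compound for 48 h before viability readout; nearly all actives have a fitted effect of over 65% in size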; further: potency means the concentration at half of the fitted maximal effect
Outline: as §1

[11] = qHTS of pediatric cancer cell lines to identify multiple opportunities for drug repurposing: Confirmatory screen for U-2 OS cells (AID 1347122); further: nearly all actives have a fitted effect of over 65% in size; further: potency means the concentration at half of the fitted maximal effect
Outline: as §1

[12] = qHTS of pediatric cancer cell lines to identify multiple opportunities for drug repurposing: Confirmatory screen for BT-37 cells (AID 1347117); conditions: BT-37 pediatric cancer cells, viability; activity change, negative = cytotoxic: at 45.9 µM (top of the series); further: nearly all actives have a fitted effect of over 55% in size; further: potency means the concentration at half of the fitted maximal effect
Outline: as §1

[13] = qHTS of pediatric cancer cell lines to identify multiple opportunities for drug repurposing: Confirmatory screen for SK-N-SH cells (AID 1347129);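 further: cells exposed to compound for 48 h before viability read; nearly all actives have a fitted effect of over 60% in size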; further: potency means the concentration at half of the fitted maximal effect
Outline: as §1

[14] = qHTS of pediatric cancer cell lines to identify multiple opportunities for drug repurposing: Confirmatory screen for SJ-GBM2 cells (AID 1347116); further: potency means the concentration at half of the fitted maximal effect; nearly all actives have a fitted effect of over 60% in size
Outline: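 Viability measured as metabolically active cells via CellTiter-Glo luminescence following 48 hours of compound exposure, 11-point dilutions in confirmatory testing. 500-1,000 cells/well plated 5 hours before dosing; controls were DMSO and 2.3 µM bortezomib.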

Furin (Homo sapiens) = Furin (Homo sapiens) (UniProt P09958); assay: Furin counterscreen qHTS for Zika virus inhibitors (AID 1347149);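 further: purified recombinant full-length human furin enzyme at 5 nM; fluorescence gain from furin cutting a BOC-RVRR-AMC peptide substrate over 15 min; top concentration of the series differs between compounds; nearly all actives have a fitted effect of over 70% in size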
Outline: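 Fluorogenic cleavage of BOC-RVRR-AMC (2 microM final, Km ~15 µM) was monitored (ex 340, em 450 nm) at 37C after 15 min RT preincubation of 5 nM furin with compounds in HEPES pH 7.0 buffer with CaCl2 and Triton X-100. Percent inhibition was fitted to a 4-parameter Hill curve.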

[15] = system: Zika virus NS2B-NS3 protease (linked construct); assay: Confirmatory screen NINDS AMC qHTS for Zika virus inhibitors (AID 1347152); further: top concentration of the series differs between compounds; nearly all actives have a fitted effect of over 70% in size
Outline: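 IC50s from 4-parameter Hill fits of percent inhibition, based on AMC fluorescence gain (340/450 nm) over 15 min with 10 microM Bz-Nle-KRR-AMC. Enzyme: 1 nM linked NS2B-NS3 in Tris-HCl pH 8.0; 15-min compound preincubation.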

[16] = system: Zika virus NS2B-NS3 protease (unlinked complex); assay: Confirmatory screen GU AMC qHTS for Zika virus inhibitors (AID 1347153); further: nearly all actives have a fitted effect of over 70% in size
Outline: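 Fluorescence change (ex 340/em 450 nm) over 15 min, ~20% substrate conversion, normalized to no-inhibitor and no-enzyme controls, then Hill-fitted. Unlinked protease at 25 nM; AMC peptide 10 µM.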

Measured: Potency

Sequence of Furin (Homo sapiens) (P09958 whole entry, looked up): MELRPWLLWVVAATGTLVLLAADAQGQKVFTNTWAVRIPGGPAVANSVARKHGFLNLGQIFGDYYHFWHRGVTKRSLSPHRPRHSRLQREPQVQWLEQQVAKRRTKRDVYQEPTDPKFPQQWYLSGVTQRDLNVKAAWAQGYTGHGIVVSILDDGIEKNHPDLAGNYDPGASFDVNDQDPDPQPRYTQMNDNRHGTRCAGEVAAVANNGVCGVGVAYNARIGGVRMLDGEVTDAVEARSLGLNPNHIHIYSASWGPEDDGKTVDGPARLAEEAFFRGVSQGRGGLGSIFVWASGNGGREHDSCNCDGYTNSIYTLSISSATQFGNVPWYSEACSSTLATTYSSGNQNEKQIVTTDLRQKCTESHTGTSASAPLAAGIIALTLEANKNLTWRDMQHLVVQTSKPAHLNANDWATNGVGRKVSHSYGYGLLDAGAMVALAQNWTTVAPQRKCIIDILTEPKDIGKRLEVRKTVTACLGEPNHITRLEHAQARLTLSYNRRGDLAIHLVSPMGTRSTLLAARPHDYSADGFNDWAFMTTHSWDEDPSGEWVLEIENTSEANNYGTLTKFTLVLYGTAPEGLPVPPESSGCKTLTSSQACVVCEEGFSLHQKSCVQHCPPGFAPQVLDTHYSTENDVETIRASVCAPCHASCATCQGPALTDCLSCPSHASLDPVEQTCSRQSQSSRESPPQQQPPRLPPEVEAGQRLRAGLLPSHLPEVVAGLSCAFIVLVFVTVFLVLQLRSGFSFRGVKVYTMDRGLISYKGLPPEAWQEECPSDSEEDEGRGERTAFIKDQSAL

CC(=O)O[C@@]12CO[C@H]1C[C@H](O)[C@@]1(C)C(=O)[C@H](O)C3=C(C)[C@@H](OC(=O)C(O)[C@@H](NC(=O)OC(C)(C)C)c4ccccc4)C[C@@](O)([C@@H](OC(=O)c4ccccc4)[C@@H]21)C3(C)C (some centres not stated)
inactive: [3] | [4] | [7]
active: [1] 5.9 nM | [2] 7.4 nM | [5] 13.1 nM | [6] 23.3 nM

Cc1cnc(Nc2ccc(N3CCN(C)CC3)cc2)nc1Nc1cccc(S(=O)(=O)NC(C)(C)C)c1
inactive: [7]
active: [1] 2330 nM | [2] 2930 nM | [8] 14700 nM | [9] 3290 nM | [10] 7370 nM | [3] 2930 nM | [5] 3690 nM

NC(=O)Nc1cc(-c2ccc(CN3CCOCC3)cc2)sc1C(N)=O
active: [1] 414 nM | [2] 3690 nM | [9] 13100 nM | [5] 13100 nM

CCc1cc(C(C)=NOCc2ccc(C3CCCCC3)c(C(F)(F)F)c2)ccc1CN1CC(C(=O)O)C1
inactive: [2] | [11] | [10] | [3] | [4]
active: [1] 9270 nM | [5] 14700 nM | [6] 23300 nM

Cc1c2oc3c(C)ccc(C(=O)NC4C(=O)NC(C(C)C)C(=O)N5CCCC5C(=O)N(C)CC(=O)N(C)C(C(C)C)C(=O)OC4C)c3nc-2c(C(=O)NC2C(=O)NC(C(C)C)C(=O)N3CCCC3C(=O)N(C)CC(=O)N(C)C(C(C)C)C(=O)OC2C)c(N)c1=O (configuration not stated) (I: TVP[Sar][NMeV] / II: TVP[Sar][NMeV]; ester I:1-I:C, II:1-II:C; linker I:N-II:N via Actinocin(9to1); configuration not given here)
active: [12] 2.6 nM | [1] 16.5 nM | [9] 18.5 nM | [3] 29.3 nM | [6] 36.9 nM | [13] 18.7 nM
inactive: [4] | [7]

CC(=O)O[C@H]1C[C@@H]2CC[C@H]3[C@H]4C[C@H]([N+]5(C)CCCCC5)[C@@H](OC(C)=O)[C@@]4(C)CC[C@@H]3[C@@]2(C)C[C@H]1N1CCCCC1
active: [14] 14700 nM | [1] 2330 nM | [9] 7370 nM | [3] 10400 nM | [4] 8270 nM | [6] 16500 nM
inactive: [2] | [10] | [7]

N#CNC(=NCCCCCCOc1ccc(Cl)cc1)Nc1ccncc1
active: [14] 41.4 nM | [1] 4.1 nM | [9] 16.5 nM | [10] 36.9 nM | [3] 46.5 nM | [4] 18.5 nM | [5] 20800 nM

CC(N[C@H]1CCCC[C@H]1NC(=O)c1ccc(Cl)cc1)c1cccc2ccccc12 (some centres not stated)
inactive: [7]
active: [12] 23300 nM | [1] 5850 nM | [2] 23300 nM | [5] 26100 nM | [13] 9350 nM

Cc1cc(Nc2ncc3c(n2)N(C)C(=O)N(c2cc(NC(=O)c4cccc(C(F)(F)F)c4)ccc2C)C3)n(C)n1
inactive: [4] | [7]
active: [1] 329 nM | [2] 465 nM | [11] 369 nM | [10] 657 nM | [3] 737 nM | [5] 585 nM | [13] 332 nM

Cn1cnc(=N)c2[nH]cnc21
inactive: [12] | [1] | [2] | [8] | [3] | [5] | [13] | [7]

CNC(=O)c1cccc(-c2ccc3c(N4CCOC[C@H]4C)nc(N4CCOC[C@H]4C)nc3n2)c1
active: [14] 2610 nM | [1] 737 nM | [2] 522 nM | [6] 6570 nM | [7] 24100 nM
inactive: Furin (Homo sapiens) | [15] | [16]

O=C1NCCc2[nH]c(-c3ccncc3)cc21
active: [1] 4140 nM | [2] 8270 nM | [9] 2330 nM | [5] 3690 nM | [6] 2930 nM | [13] 2090 nM
inactive: [7]

CCOc1cc2ncc(C#N)c(Nc3ccc(OCc4ccccn4)c(Cl)c3)c2cc1NC(=O)C=CCN(C)C
inactive: [7]
active: [14] 4140 nM | [10] 2330 nM | [4] 5850 nM

CCC(C(=O)O)C1CCC(C)C(C(C)C(O)C(C)C(=O)C(CC)C2OC3(C=CC(O)[C@@]4(CC[C@](C)(C5CC[C@@](O)(CC)C(C)O5)O4)O3)C(C)CC2C)O1 (some centres not stated)
active: [4] 18500 nM
inactive: [1] | [2]

COc1cc(OC)c(C=CS(=O)(=O)Cc2ccc(OC)c(NCC(=O)O)c2)c(OC)c1
active: [12] 657 nM | [1] 208 nM | [2] 208 nM | [11] 293 nM | [9] 293 nM | [5] 329 nM
inactive: [3] | [4] | [7]

COc1cc(C=CC(=O)CC(=O)C=Cc2ccc(O)c(OC)c2)ccc1O
active: [12] 30200 nM | [1] 9550 nM | [2] 26900 nM | [5] 33900 nM

COc1cccc2c1C(=O)c1c(O)c3c(c(O)c1C2=O)C[C@@](O)(C(C)=O)C[C@H]3O[C@H]1C[C@H](N)[C@H](O)[C@H](C)O1
inactive: [4] | [7]
active: [14] 1310 nM | [1] 117 nM | [2] 233 nM | [10] 2610 nM | [3] 2610 nM | [13] 662 nM

CS(=O)(=O)N1CCc2c(-c3cnc(N)nc3)nc(N3CCOCC3)nc21
active: [14] 7370 nM | [1] 1850 nM | [2] 585 nM | [9] 1850 nM | [10] 1310 nM | [3] 1850 nM | [4] 1470 nM | [5] 2330 nM | [6] 2930 nM
inactive: [7]
